A-T KAP1 phos: potential ataxia-telangiectasia treatments restoring KAP-1 phosphorylation | F2112 A-T fibroblasts, KAP-1 phosphorylation AlphaLISA; neocarzinostatin DNA damage 30 min before lysis | Potency, µM (doses to about 57.5 µM), without a hit: top-dose activation, actives largely listed as activators | 320,000 tested, 0.19% active | AID 485349; also: potency is read from the fitted curve at half-maximal effect; % of control where 0% means no effect; nearly all actives have a fitted effect of over 45% in size
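ATM-like activity read as KAP-1 phosphorylation via AlphaLISA donor/acceptor antibody pairs after lysis and 6 hr at 25C. Cells were ATM-null patient fibroblasts (F2112, hTERT), dosed 60 min, then exposed to the DSB inducer NCS for 30 min.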
hERG WT inh: inhibitors of human wildtype KCNH2 potassium channel. Q12809. U2OS, BacMam KCNH2, thallium flux FluxOr; active compounds read low. activity change, % at 1.84 µM. 340,000 tested, 0.37% active;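 active = maximum activity change below -70%; inconclusive = maximum activity change between -70% and -50%; inactive = maximum activity change above -50%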; also: % is scaled to controls: 0 for no effect and ±100 for the full control effect
Target sequence (Q12809 whole entry, looked up): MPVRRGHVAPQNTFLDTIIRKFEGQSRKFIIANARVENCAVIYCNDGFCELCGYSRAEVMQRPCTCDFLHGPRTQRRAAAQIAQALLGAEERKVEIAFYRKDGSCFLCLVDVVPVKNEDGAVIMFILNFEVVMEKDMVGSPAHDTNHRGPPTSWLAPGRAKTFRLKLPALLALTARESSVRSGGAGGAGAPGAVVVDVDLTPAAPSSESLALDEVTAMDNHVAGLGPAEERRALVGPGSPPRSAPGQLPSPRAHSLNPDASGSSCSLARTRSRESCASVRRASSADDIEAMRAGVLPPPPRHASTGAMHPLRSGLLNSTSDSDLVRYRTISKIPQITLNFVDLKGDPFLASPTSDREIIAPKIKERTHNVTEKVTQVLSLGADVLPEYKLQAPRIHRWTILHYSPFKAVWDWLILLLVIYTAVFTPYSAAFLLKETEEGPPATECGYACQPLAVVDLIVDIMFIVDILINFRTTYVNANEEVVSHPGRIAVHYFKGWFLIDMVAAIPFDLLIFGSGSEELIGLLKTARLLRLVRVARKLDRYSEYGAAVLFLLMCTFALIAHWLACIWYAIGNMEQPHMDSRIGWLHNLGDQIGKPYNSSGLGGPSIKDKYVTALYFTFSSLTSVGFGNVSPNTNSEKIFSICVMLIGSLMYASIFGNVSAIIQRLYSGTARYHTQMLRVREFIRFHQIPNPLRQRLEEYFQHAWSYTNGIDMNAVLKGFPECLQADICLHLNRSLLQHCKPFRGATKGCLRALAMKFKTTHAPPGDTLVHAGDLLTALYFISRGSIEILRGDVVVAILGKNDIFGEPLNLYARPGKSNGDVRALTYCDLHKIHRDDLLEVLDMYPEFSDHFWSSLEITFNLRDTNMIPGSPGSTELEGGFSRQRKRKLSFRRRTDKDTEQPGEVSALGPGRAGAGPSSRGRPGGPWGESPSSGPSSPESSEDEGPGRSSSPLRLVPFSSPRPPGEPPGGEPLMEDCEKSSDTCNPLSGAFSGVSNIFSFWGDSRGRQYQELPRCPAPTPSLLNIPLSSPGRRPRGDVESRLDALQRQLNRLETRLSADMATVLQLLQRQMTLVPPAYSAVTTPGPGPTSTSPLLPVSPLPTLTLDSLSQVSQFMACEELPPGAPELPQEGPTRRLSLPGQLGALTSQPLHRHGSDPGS
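U2OS cells transduced with wild-type KCNH2 virus are loaded with FluxOr dye for 45 min, and thallium flux is measured in kinetic reads before and after stimulation buffer. Rate constants are normalized to DMSO controls.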
KCNH2 3.1 block: KCNH2 3.1 (human) potassium channel inhibition. U2OS KCNH2 3.1, thallium flux FluxOr; active compounds read low. 340,000 tested, 0.95% active. activity change, % (tested at about 1.8 µM);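 active = maximum activity change below -70%; inconclusive = maximum activity change from -70% to -50%; inactive = maximum activity change above -50%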;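 also: thallium influx rate constant from kinetic fluorescence after stimulation buffer; % is scaled to controls: 0 for no effect and ±100 for the full control effect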
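Measured as rate of thallium-driven FluxOr signal in transduced U2OS cells carrying the 3.1 channel, read kinetically for 2 min upon stimulation; values are rate constants scaled to DMSO control wells.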
12-LOX inh: inhibitors of human 12S-lipoxygenase ALOX12. P18054. purified 12hLO, xylenol orange hydroperoxide absorbance. Potency, µM (titrated, usually from 108 µM), without a hit: at the highest dose activity change, negative = inhibition, hits mostly inhibitors. 580,000 tested, 1.1% active; also: potency is read from the fitted curve at half-maximal effect; % is scaled to controls: 0 for no effect and ±100 for the full control effect
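Hydroperoxide product was detected by ferrous iron/xylenol orange as the 573 to 405 nm absorbance ratio. Arachidonic acid at 40 uM (final) was turned over for 30 min at room temperature by 150 nM human 12hLO, pH 7.0 Hepes buffer, after 15 min compound preincubation.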
* hit, by the source's call; ? = inconclusive; nt = not tested or not shown; [ ] = another dose, or the depositor's remark. The list is not random: actives were taken first. Their share in the collection is about 1.8%. Unless noted, calls follow the shape of the dose curve; as a rule, active = well fitted curve in the direction sought with a large enough effect; inconclusive = small, poorly fitted or top-dose-only effect, or another doubt; inactive = no such curve, though single readings can be large; an effect the other way counts as inactive or inconclusive.

SMILES | A-T KAP1 phos | hERG WT inh | KCNH2 3.1 block | 12-LOX inh
Cc1ccc(NC(=O)COC(=O)c2cc(=O)c3ccccc3o2)cc1F | 0.6% | 2.0 | 30.7 | 2.0%
CC(Oc1ccccc1)C(=O)NCc1nnc2ccc(-c3ccc(F)cc3)nn12 (centres undefined) | nt | nt | nt | 29.6%
CO/N=C/c1ccc(N2CCN(C(=O)c3ccc(F)cc3)CC2)c([N+](=O)[O-])c1 | -7.0% | 8.7 | -102.2* | 0.0%
O=C(C1CCCC1)N1CCC2(CC1)CC(N(Cc1ccc(F)cc1)C1CC1)CCO2 (centres undefined) | nt | nt | nt | 35.2%
O=C(NC(=S)Nc1ccc2c(c1)OCO2)c1ccccc1 | 3.3% | 1.0 | -12.4 | 73.0%
CCCCNC(=O)COC(=O)c1ccccc1F | 9.1% | -130.6* | 9.1 | 3.7%
CCN1CCN(Cc2ccc(NC(=O)c3cc(NC(=O)C(=O)c4c[nH]c5ccccc45)cc(OC)c3)cc2C(F)(F)F)CC1 | -25.8% | 18.2 | -9.0 | -104.6%
Cc1ccc(Cn2cc(-c3ccncc3)cc2C(=O)NC2CC2)cc1 | nt | nt | nt | 28.2µM*
Cc1nnc(NC(=O)c2csc(NCC(C)C)n2)s1 | nt | nt | nt | 6.3%
CCC(C)c1ccccc1N1CC(C(=O)Nc2ccc(C)c(S(=O)(=O)N3CCOCC3)c2)CC1=O (centres undefined) | 0.2% | -15.9 | -73.0* | ?
Cc1ccc(CCC(=O)NCc2ccccn2)cc1 | nt | nt | nt | 13.5%
CCn1c(CN2CCN(Cc3ccc(C)cc3)C(CCO)C2)nc2ccccc21 (centres undefined) | 6.6% | -24.9 | -98.3* | ?
Cc1cc(N2CCN(C)CC2)nc2ccc(NC(=S)N3CCN(c4ccccn4)CC3)cc12 | 1.9% | 1.3 | 6.4 | 1.7%
CCc1cc2cc(C)cc(C)c2[nH]c1=S | 0.2% | -1.0 | -95.9* | ?
COc1cccc(-c2cncnc2Nc2ccccc2)c1 | nt | nt | nt | 39.8µM*
O=C(O)c1ccccc1NS(=O)(=O)c1ccc(N/N=C/c2cccc(O)c2O)c([N+](=O)[O-])c1 | nt | -3.7 | -2.5 | 39.8µM*
O=C(CSc1ccccc1C(=O)O)NC1CCCCCC1 | 22.8% | -3.7 | 8.9 | 3.8%
N#Cc1ccc(C(C(=O)Nc2ccc3c(c2)OCCO3)n2c(=O)c(-c3ccco3)nc3ccccc32)cc1 (centres undefined) | nt | nt | nt | -20.9%
CCOCCn1c(N2CCCCCC2)nc2c1c(=O)[nH]c(=O)n2C | nt | nt | nt | -18.2%
N=c1c2c(n(Cc3ccc(Cl)c(Cl)c3)c3c1CCC3)CCCC2 | -5.4% | -1.9 | -23.1 | ?
COc1ccccc1-c1nccc(NCc2ccccc2)n1 | nt | nt | nt | 22.4µM*
CCCc1noc(-c2ccn3c(CNC(=O)Cc4cccc(OC)c4)nnc3c2)n1 | nt | nt | nt | 44.7µM*
CCCCn1c(=O)[nH]c(=O)c2c1nc(-c1ccccn1)n2CCOC | nt | nt | nt | -4.9%
CC1CCC/C(=N/NC(=S)Nc2ccccc2)C1 (centres undefined) | nt | nt | nt | 28.2µM*
CCN(CC)c1ccc(CNc2nc3ccccc3n2CCN2CCOCC2)cc1 | -2.4% | 22.6 | -77.2* | -10.1%
SMILES | A-T KAP1 phos | hERG WT inh | KCNH2 3.1 block | 12-LOX inh
Nc1ccccc1SC(CC(=O)c1ccccc1)c1ccc([N+](=O)[O-])cc1 (centres undefined) | nt | 2.1 | -41.5 | ?
S=C(NCCCCN(Cc1ccc(Cl)cc1)c1ccc(Br)cn1)NCCCc1cnc[nH]1 | nt | nt | nt | 35.5µM*
Cc1ccc(CN2CCC(C(=O)c3ccc(F)cc3)CC2)cc1 | nt | 5.7 | -75.4* | 0.8%
COc1ccc(/C=C(\NC(=O)c2ccc([N+](=O)[O-])cc2)C(=O)NCCN2CCOCC2)cc1 | -0.1% | -118.1* | -77.9* | 0.3%
c1ccc(C2(c3ccccc3)CCCN(Cc3cscn3)C2)cc1 | nt | nt | nt | 44.7µM*
CCCNC(=O)CNC(=O)Cc1c[nH]c2ccccc12 | nt | nt | nt | -41.2%
COc1ccc(Cn2c(CCC(=O)O)nc3cccnc32)cc1 | 7.2% | -3.8 | -72.4* | 5.7%
COc1ccc(CNC(=O)CCc2nc3cccnc3n2Cc2ccc(OC)cc2)cc1 | nt | nt | nt | 5.6%
O=C1NCc2ccccc2CC12CCN(Cc1ccc(Br)cc1)C2 (centres undefined) | nt | nt | nt | 28.2µM*
CCOC(=O)C1CCCN(C(=O)Cc2ccc(N(Cc3ccc(C)cc3)C(=O)c3ccco3)cc2)C1 (centres undefined) | nt | nt | nt | -12.0%
Cc1cccc(OCC(=O)Nc2ccc3c(c2)nc(CN2CCCCC2)n3C)c1 | -3.4% | 15.3 | -14.9 | ?
Cc1nc(NC(=S)NC(=O)c2ccco2)sc1C(=O)N(C)C | -13.8% | -122.5* | 3.1 | -29.4%
O=C(NC1CCN(CC(=O)N(c2ccccc2)c2ccccc2)CC1)c1ccc([N+](=O)[O-])cc1 | -0.4% | -76.6* | -110.5* | -9.8%
CCCCCCCCOC(=O)c1nc(Cl)c(Cl)c(N)c1Cl | 31.6µM* | -0.3 | 0.6 | -4.0%
COc1ccc(-n2nc(C3CCCN(C(C)=O)C3)[nH]c2=O)cc1 (centres undefined) | nt | nt | nt | 2.5%[176 µM]
COc1ccc(Nc2nc(N3CCCC3)c3nccnc3n2)c(OC)c1 | nt | nt | nt | 2.2%
Cc1c(C(=O)N(C)C2CCN(CCc3ccccn3)CC2)oc2ccccc12 | nt | nt | nt | -27.1%
O=C(CCSC1=NCCCN1)c1ccc(F)cc1 | nt | 17.1 | nt | 44.7µM*
COc1ccc(-c2c(C)oc3cc(OCCN4CCN(C)CC4)ccc3c2=O)cc1 | nt | nt | nt | -12.6%
COc1ccc(/C=C/C(=O)c2ccc(C(=O)O)s2)c(OC)c1 | nt | nt | nt | -47.2%
Cc1noc(C)c1-c1cc(NC2CCNCC2)ncn1 | nt | nt | nt | 22.4µM*
COc1ccc(C2=NOC(Cc3cc(OC)c4c(c3OC)OCO4)C2)cc1 (centres undefined) | nt | nt | nt | 13.7%
Cc1ccc(C)c(NC(=O)[C@H]2CCC[C@H]2NC(=O)c2ccncc2)c1 | nt | nt | nt | 29.9%
CCCCCCN1CCN(C2CN(Cc3ccc([N+](=O)[O-])cc3)S(=O)(=O)C2)CC1 (centres undefined) | nt | -96.1* | -112.3* | -28.6%
CCOc1ccc(CNC(=S)N/N=C/c2ccc(OC)c(OC)c2)cc1 | 1.5% | -1.4 | -2.0 | 14.1µM*
SMILES | A-T KAP1 phos | hERG WT inh | KCNH2 3.1 block | 12-LOX inh
Cc1ccc(NC(=O)CN(C)Cc2cc(=O)n3ccsc3n2)cc1 | 12.6µM* | 0.7 | 4.0 | -9.3%
CCCCCCCCCCCCS(=O)C(CO)CO (centres undefined) | nt | nt | nt | 3.4%
Cc1cc(C(=O)COc2ncnc3ccc(Br)cc23)c(C)n1C | nt | nt | nt | 1.0%
CSc1ccccc1NC(=O)CN(C)CC(=O)NCc1ccccc1 | 7.2% | -4.4 | -1.0 | 12.2%
COc1ccc(CN2CCn3c(nnc3C3CCNCC3)C2)cc1 | nt | nt | nt | 9.7%[6.33 µM]
Cc1ccc(S(=O)(=O)Nc2ccc3c(c2)nc(CCN2CCN(c4ccccn4)CC2)n3C)cc1 | 4.5% | -41.0 | -96.2* | 3.6%
COc1ccc(CNCc2ccc3ccccc3c2)c(OC)c1 | -0.5% | 6.5 | -98.0* | ?
CN(CC(=O)Nc1ccc(Cl)cc1)Cc1cc(=O)n2ccsc2n1 | -0.5% | -7.0 | -35.5 | 4.0%
CCOC(=O)C1C(=O)N(O)CC1c1cccc(Oc2ccccc2)c1 (centres undefined) | -1.5% | -1.9 | -74.7* | -24.0%
CCCC(=O)N1CCN(c2ccc(NC(=S)NC(=O)c3cccc(C)c3)cc2)CC1 | -1.7% | -14.4 | -12.8 | 15.8µM*

Source: PubChem BioAssay (National Center for Advancing Translational Sciences (NCATS))
